The supplement of paper PMC6518042

The molecules below were run on Pectobacterium parmentieri SCC3193 (assay: DuctApe activity index (growth/respiration on compound as sole nutrient source, blank-subtracted) (activity index (0-3)); higher = stronger utilization of the compound, active = 3 or more). Conditions: nutrient role (plate category): carbon.
Description: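 Biolog Phenotype Microarray plates PM1, PM2A (carbon), PM3 (nitrogen) and PM4 (phosphorus/sulfur) inoculated with P. parmentieri SCC3193 in M9-C minimal salts medium with Biolog dye A, and read in the OmniLog for 46 h. Each well was tested in triplicate and the experiment was run twice. DuctApe computed a blank-subtracted activity index (AV, 0-3) from the mean curves; growth is positive at AV >= 3 and negative at AV <= 2.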

DuctApe activity index, active:
OC[C@H]1O[C@@H](O[C@@H]2[C@@H](CO)OC(O)(CO)[C@H]2O)[C@H](O)[C@@H](O)[C@H]1O (mixture of isomers) [Lactulose] 3
O=C(O)CCC(=O)O [Succinic acid] 3
OC[C@@H](O)[C@@H](O)[C@H](O)[C@H](O)CO [D-Mannitol] 3
OCC1OC(OC2C(CO)OC(O)C(O)C2O)C(O)C(O)C1O [D-Cellobiose] 3
OC[C@H]1O[C@@H](Oc2ccc(O)cc2)[C@H](O)[C@@H](O)[C@@H]1O [Arbutin] 3
O=C(O)[C@H](O)[C@@H](O)[C@H](O)[C@H](O)CO [D-Gluconic acid] 3
OCC1(O)OC[C@@H](O)[C@@H](O)[C@H]1O (stereo partly drawn) [D-Psicose] 3
OC[C@H]1OC(O)[C@@H](O)[C@@H](O)[C@@H]1O (stereo partly drawn) [D-Mannose] 3
OC[C@H]1O[C@@H](O[C@H]2[C@H](O)[C@@H](O)[C@@H](O)O[C@@H]2CO)[C@H](O)[C@@H](O)[C@H]1O [a-D-Lactose] 3
O=C(O)C(O)C(O)C(=O)O (stereo not given) [m-Tartaric acid] 3

DuctApe activity index, inactive:
C[C@@H](O)CC(=O)O [b-Hydroxybutyric acid] 0
OC[C@H]1O[C@H](O[C@H]2[C@H](O)[C@@H](O)[C@H](O)O[C@@H]2CO)[C@H](O)[C@@H](O)[C@@H]1O [Maltose] 1
CCC(=O)O [Propionic acid] 0
CO[C@@H]1O[C@H](C(=O)O)[C@@H](O)[C@H](O)[C@H]1O [b-Methyl-D-Glucuronic acid] 0
OCC(O)C(O)C(O)CO (stereo not given) [Adonitol] 1
NCC(=O)N1CCC[C@H]1C(=O)O 0
C/C=C/C=C/C(=O)O [Sorbic acid] 0
OC[C@@H](O)[C@H](O)[C@@H](O)CO [Xylitol] 0
O=C(CO)CO [Dihydroxyacetone] 1
O=C(O)[C@H](O)[C@@H](O)C(=O)O [L-Tartaric acid] 0
